According to PubChem BioAssay (NCI):
The panel holds about 83,000 compounds, 20% with a hit somewhere; the sample as a whole holds those more often.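 In brief: 96-well plates, 48 h treatment, single concentration, percent growth endpoint.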 Values without a mark were called inactive. Calls of active or inactive are those of the source. How the source made its calls: active means growth percent below 10; inactive means the rest.

What follows are compounds tested on RXF 393 renal (assay: NCI-60 one-dose screen, 48 h (100 = growth as untreated, 0 = no growth, -100 = all killed)). Settings: 10 µM.

| Structure (SMILES) | growth |
| --- | --- |
| CC(C)[N+]1(C)C2CC[C@@H]1CC(OC(=O)C(CO)c1ccccc1)C2 (stereo not given in full) | 120% |
| Cc1c2c[n+](C(C)C)ccc2c(C)c2c1[nH]c1ccccc12 | 60.3% |
| Cc1ccc(-n2c(C)nn3c(=O)c4c5c(sc4nc23)CN(C)CC5)cc1 | 105% |
| CCCCCCCCCCCCCCCCCC[n+]1ccc2c(C)c3c(c(C)c2c1)c1cc(O)ccc1n3CC | -7.68% (active) |
| Cc1c2cnccc2c(C)c2c1c1cc(O)ccc1n2C(C)C | -39.5% (active) |
| COc1ccc(C(=O)CSc2nc(-c3cc(OC)ccc3OC)cc(-c3ccc(OC)cc3)c2C#N)cc1 | 107% |
| CCn1c2ccc(O)cc2c2c(C)c3c[n+](C)ccc3c(C)c21 | 57.1% |
| Cc1ccccc1N1C(=O)c2cc(S(N)(=O)=O)c(Cl)cc2NC1C (stereo not given) | 128% |
| N#Cc1c(-c2ccc(Cl)cc2)cc(-c2cc(O)ccc2O)nc1N | 15.7% |
| CN1CCc2c(sc3nc4n(-c5ccc(Cl)cc5)c(=O)[nH]n4c(=O)c23)C1 | 118% |
| Cn1c2ccccc2c2c3[nH][nH]c(=O)c3c3c4ccccc4[nH]c3c21 | -36.7% (active) |
| O=C1c2c(c3c4ccccc4n(CCCCCCN4CCOCC4)c3c3[nH]c4ccccc4c23)C(=O)N1O | 90.3% |
| Nc1ccccc1NC(=O)c1ccc(CCCC(=O)Nc2ccc(C3CC3N)cc2)cc1 (stereo not given) | 20.8% |
| Nc1nc(-c2cccnc2)nc2c1sc(=S)n2-c1ccccc1 | 100% |
| Nc1cc(-c2ccncc2)c[nH]c1=O | 125% |
